SMILES strings stand for the structures. Screen size: about 62,000 compounds; about 40 (0.06%) were called active. This excerpt belongs to a sample that is enriched for actives. A number with no mark means an inactive call. Cut-off read from the data, not from the text of the source: active = inhibition above about 22% (passing the limit was not always enough); inconclusive = no clear call, values can overlap the other calls.

The assay has as its target Cathepsin B (Homo sapiens) (UniProt P07858). As to the kind of experiment: cathepsin B inhibitors from pooled compounds, primary screen, biochemical, compound mixtures, AMC fluorescence (AID 488).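 Note: 0% = enzyme without compound and 100% = no enzyme blank.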 Particulars: Purified cathepsin B, AMC dipeptide fluorescence, active compounds read high,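 ten-compound pools at 5 µM per compound and 50 µM total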.
As to `Cc1ccc(SCCN2C(=O)NC(C)(C)C2=O)cc1`, the inhibition (usually the relative decrease from the control value, in per cent) was 3.79%.
For `CCN(CC)S(=O)(=O)c1ccc2nc(COC(=O)c3n[nH]c4ccccc34)[nH]c2c1` the value was 3.42%; for `C=CCOc1ccc(C2/C(=C(\O)c3c(C)[nH]c(C(=O)OC)c3C)C(=O)C(=O)N2CCN(C)C)cc1` (stereo unspecified), -5.12%; for `CCC(C)Sc1nc(C)nc2c1c(=O)n(C)c(=O)n2C` (stereo unspecified), 2.91%.
Then `Cc1ccc(S(=O)(=O)N2CCN(C(=O)CCC(=O)NC3CCCc4ccccc43)CC2)cc1` (stereo unspecified), with 1.64%; and `CCCCn1c(CCCNC(=O)CC)nc2ccccc21`, with 1.44%.
For `Cc1ccc2cc3cc(C(=O)N4CCCCCC4)oc3nc2c1` the value was 3.89%; for `COC(=O)c1cc(C(=O)CSc2nc(C)cc(C)n2)ccc1O`, 1.56%.
`CCNc1nc(SCCOc2ccccc2)nc(N(C)C)n1`: the inhibition is 3.91%.
For the compound `O=C1c2oc3ccc(Br)cc3c(=O)c2C(c2cccc(F)c2)N1CCO` (stereo unspecified), the inhibition is -5.69%.
Then `Cc1cc(/C=N/n2cnnc2)c(C)n1-c1ccc2ncccc2c1`, with 0.4%.
Regarding `COc1ccc(S(=O)(=O)N2CCCCC2)cc1Br`, the inhibition is 2.55%.
Then `Cc1cc(NC(=O)COC(=O)c2ccc(F)c(S(=O)(=O)N3CCOCC3)c2)no1`, with 5.21%; and `O=C(O)CCN1C(=O)CC2(CCCCC2)C1=O`, with -0.755%.
For `CC1Cc2cc(/C(O)=C3\C(=O)C(=O)N(CCN4CCOCC4)C3c3ccccc3F)ccc2O1` (stereo unspecified) the value was 3.23%; for `Cc1cccc(NC(=O)C2CCN(S(=O)(=O)c3cccc4cccnc34)CC2)c1`, 4.24%.
For `Cc1c(C(=O)Nc2ccccc2Cl)oc2ccc(S(=O)(=O)N3CCC4(CC3)OCCO4)cc12` the value was 6.83%.
With `O=C(NC(c1ccccc1)c1ccccc1)N1CCN(CCO)CC1`, the inhibition was 3.62%.
For `CCCC(=O)C1=C(N(C)c2ccccc2)CC(C)(C)C(C(=O)OC)C1=O` (stereo unspecified) the value was 6.7%.
Consider `CCN(C(=O)CSc1ncn[nH]1)c1cccc2ccccc12`, for which the inhibition was 5.46%.
Then `COCC(=O)Nc1nnc(COc2ccccc2)s1`, with -8.97%.
For `O=C(NCCSc1ccccc1)c1ccco1` the value was 5.3%.
Then `C=CCn1c(SCc2csc(C)n2)nc2scc(-c3ccc(C)o3)c2c1=O`, with 5.42%; and `O=C(CSc1nnnn1-c1ccc2c(c1)CCC2)Nc1ccc2c(c1)OCCO2`, with 0.15%.
As for `Cc1ccc(C(=O)CSc2nnc(Cn3nnc4ccccc43)n2C)cc1`, the inhibition was -0.39%.
`CCOC(=O)CSc1nnc(CNC(=O)c2cccs2)n1-c1cc(OC)ccc1OC`: the inhibition was 0.53%.
For `Cn1c2ccccc2c2c(C(=O)N3CCN(c4ccc(F)cc4)CC3)cn(C3CCCC3)c(=O)c21` the value was 4.51%.
For `C=CCn1c(N)c(C(=O)OCC(C)C)c2nc3ccccc3nc21` the value was -4.76%.
For `CC1CCCN(Cc2nc3c(c(=O)n(C)c(=O)n3C)n2Cc2cccc3ccccc23)C1` (stereo unspecified) the value was 1.14%.
Consider `O=c1c2c(nc3n1CCCCC3)sc1c(O)cccc12`, for which the inhibition was 5.69%.
For `N#Cc1cccc(CSc2nnc(CCCO)n2-c2ccccc2)c1` the value was 22%; for `O=C1CC(c2ccccc2)C(=O)N1c1cccc(O)c1` (stereo unspecified), -1.1%.
For `Cc1ccc2cccc(S(=O)(=O)N3CCN(c4ccccc4F)CC3)c2n1` the value was 2.15%; for `O=C(CC1Nc2ccccc2NC1=O)Nc1ccccc1` (stereo unspecified), 2.4%.
For `O=C1NC(Nc2nc3ccccc3s2)(C(F)(F)F)C(=O)N1C1CCCCC1` (stereo unspecified) the value was 1.35%; for `COC(=O)Nc1ncc(CN2C(=O)c3ccccc3C2=O)s1`, -2.69%; for `O=c1[nH]nc(CSCc2ccccc2Cl)[nH]1`, 4.72%.
For `CC(C)c1ccc(-c2nn[nH]n2)cc1`, the inhibition is 4.54%.
Then `O=C(COc1ccc(F)cc1)N(CC1=CCS(=O)(=O)C1)c1ccccc1`, with -3.79%; and `COC(C)(C)[C@]12CC(O)(C(C)C)ON1[C@H]1CCCCC1N2O` (stereo partly specified), with -3.22%; and `Cc1ccc2nc(NCCCNC(=O)c3cnccn3)c(C#N)cc2c1`, with 1.1%.
Then `COc1ccc(OCCCC(=O)Nc2nnc(C3CCCO3)s2)cc1` (stereo unspecified), with -2.29%; and `CCOc1ccc(NC(=O)CCS(=O)(=O)c2cccc3nsnc23)cc1`, with 1.87%; and `c1csc(-c2cn3c(n2)SCC3)c1`, with 0.03%.
Then `Nc1nonc1-c1nc2ccccc2n1Cc1ccc(F)cc1`, with 79.6% (active); and `Cn1c(=O)c2c(n(Cc3ccccc3)c1=O)NC(=O)C2CC(=O)N1CCc2ccccc2C1` (stereo unspecified), with 0.76%; and `COc1ccc(-c2nc(CS(=O)CC(=O)N3CCc4ccccc4C3)c(C)o2)cc1` (stereo unspecified), with 4.29%.
Consider `CCOc1ccc(CC(=O)Nc2ccc(S(=O)(=O)Nc3cc(C)on3)cc2)cc1OCC`, for which the inhibition is 3.38%.
In the case of `O=C(CN1C(=O)NC2(CCCCC2)C1=O)NCCC1=CCCCC1`, the inhibition was 4.21%.
For `C=CCn1c(=N)n(CC(O)COc2ccc(OC)cc2)c2ccccc21` (stereo unspecified) the value was 4.16%; for `COC(=O)Cn1c(=NC(=O)CSCC(=O)Nc2cc(C)on2)sc2ccccc21`, -5.38%.
As for `CSc1ccc(Cl)c(C(=O)OCC(=O)N2CC(C)OC(C)C2)c1` (stereo unspecified), the inhibition is -10.2%.
For `O=C(NCc1cccnc1)c1ccc(CS(=O)(=O)c2ccc(Br)cc2)o1` the value was 3.93%.
For `CS(=O)(=O)c1ccc2nc(NC(=O)C3C4C=CC(C4)C3C(=O)O)sc2c1` (stereo unspecified) the value was 0.27%; for `O=C(Cn1cc(C(=O)c2cccs2)c2ccccc21)NCc1cccs1`, -1.35%.
For `COc1ccccc1C(=O)C(O)c1ccccc1OC` (stereo unspecified) the value was 1.43%.
In the case of `Cc1cc(Nc2ccc(Br)cc2F)n2ncnc2n1`, the inhibition is -2.18%.
For `CCOC(=O)Cc1csc(NC(=O)CN(C)S(=O)(=O)c2ccc3c(c2)CCC(=O)N3)n1` the value was 3.69%.
For `Cc1nc2ccc(S(=O)(=O)NC(C(=O)N3CCCCCC3)C(C)C)cc2s1` (stereo unspecified) the value was 6.23%; for `Cc1ccc(-c2noc(-c3ccccc3C(=O)NCC3CCCO3)n2)cc1` (stereo unspecified), -4.67%.
Then `COc1cccc(C(CC(=O)NCCN2CCOCC2)NS(=O)(=O)c2ccc(C)cc2)c1OC` (stereo unspecified), with -2.29%; and `Cn1c(=O)cc(SCC(=O)N2CCN(C(=O)c3ccco3)CC2)c2ccccc21`, with 2.19%.
`CCN1CCN(c2c(Cl)cccc2NC(=O)c2ccc(Br)o2)CC1`: the inhibition was 5.68%.
For `O=C(NCc1ccco1)c1cc(-c2cccnc2)nc2ccc(Cl)cc12` the value was -4.83%; for `Oc1ccc(-c2csc(Nc3cccnc3)n2)cc1`, 2.75%; for `O=C(Cn1cnc2c(cnn2-c2ccccc2)c1=O)NCc1ccccc1`, -0.45%.
For `CCOC(=O)COc1ccc(Cl)cc1C1NC(=O)NC(C)=C1C(C)=O` (stereo unspecified) the value was -5.4%; for `Cc1ccc(N2CCN(S(=O)(=O)c3ccc(F)cc3)CC2)c(C)c1`, -2.33%; for `O=C(CCN1C(=O)C2C3C=CC(C3)C2C1=O)Nc1ccccc1F` (stereo unspecified), 1.56%.
Then `CC(=O)c1cc(-c2ccccc2)[nH]c1N1CCCC1`, with 2.3%.
As for `COC(=O)c1cc(OC)c(OC)cc1NC(=O)C1CCCO1` (stereo unspecified), the inhibition was -0.18%.
Consider `Cc1cc(Cl)c(S(=O)(=O)NCc2cccnc2)cc1OCC(N)=O`, for which the inhibition was 7.41%.
For `COc1ccc(OC)c(C(=O)CSc2nnc(-c3cccs3)o2)c1` the value was -2.44%; for `COc1ccc(OC)c(CNC(=O)CCc2nc(-c3cccs3)no2)c1`, -0.11%.
For `CCOC(=O)c1c(CN2CCOCC2)n(-c2ccccc2)c2ccc(O)cc12` the value was 4.31%; for `C=C1c2cc(CC)ccc2NC(=O)N1c1ccc(C)cc1`, 5.66%; for `COCCOC(=O)C1=C(C)N=c2s/c(=C\c3cccs3)c(=O)n2C1c1cccs1` (stereo unspecified), 5.37%.
As to `Cc1ccccc1-c1nc(CS(=O)(=O)CC(=O)N2CCc3ccccc3C2)c(C)o1`, the inhibition was 4.15%.
Then `CC1=CC(C)(C)N(C(=O)CSc2nnc(-c3ccccc3)o2)c2ccc(C)cc21`, with 1.93%; and `CCn1c(=O)cc(SCC(=O)NCc2ccc3c(c2)OCO3)c2ccccc21`, with 1.53%.
`COc1ccc(CCN2CNc3c(c(=O)n(C)c(=O)n3C)C2)cc1OC`: the inhibition was 0.085%.
Consider `Cc1cc(NC(=O)COn2nnc3ccccc32)no1`, for which the inhibition is 1.15%.
Then `C=CCN(c1ccc(C(N)=O)cc1)S(C)(=O)=O`, with 1.82%; and `Cc1ccc(S(=O)(=O)N(C)CC(=O)N2CCc3ccccc32)cc1`, with -2.02%.
For `CCCCNC(=O)c1ccccc1NC(=O)c1ccccc1N(C)S(C)(=O)=O` the value was 7.15%; for `O=C(CCS(=O)(=O)c1cccc2nonc12)NCCc1ccccc1Cl`, 4.8%; for `CCOC(=O)C1=C(C)N=c2s/c(=C\C(=O)OC)c(=O)n2C1c1ccc(OC)cc1` (stereo unspecified), 4.36%.
Then `NC(=O)C1CCN(C(=O)c2ccc(C(F)(F)F)cc2)CC1`, with -1.58%; and `COc1ccc(NS(=O)(=O)c2ccc(NC(C)=O)cc2)cc1OC`, with 2.73%.
Regarding `O=c1cc(CO)oc(CN2CCC(Cc3ccccc3)CC2)c1O`, the inhibition was -2.05%.
For `Cc1cc(C)nc(-n2nc(C)cc2NC(=O)c2ccc(Br)o2)n1` the value was 6.29%; for `CCC1CCCCN1CCNC(=O)c1[nH]c(C)c(C(C)=O)c1C` (stereo unspecified), 4.44%.
For `O=C(CSc1nnc(-c2ccco2)n1Cc1ccccc1)NC(=O)NCc1ccco1` the value was -0.985%; for `COc1ccc(CC(=O)c2ccc(O)cc2O)cc1OC`, -2.36%.
Then `COC(=O)COc1ccc(S(=O)(=O)Nc2ccc(NC(C)=O)cc2)cc1`, with 0.2%.
Take `Cc1nnc(SCC(=O)NCc2ccccc2)s1`: the inhibition is -1.96%.

The values above are taken from PubChem BioAssay AID488 (PCMD, 2006).
